# Values of other authors in PubChem BioAssay AID977608.
# Among all 4,300 compounds or so, about 4,300 (100%) were called active. No cut-off is given here; in the data, nearly all actives have IC50 up to about 1400 µM. The set was probably picked from earlier hits. This is one part of the list.
# Test: literature IC50 values for PDB complexes, PDB-derived complexes (AID 977608)
# Settings: PDB protein-ligand complexes
structure (smiles),measurement,setting,value
O=C(Cc1ccccc1)Nc1nnc(CC=S)s1,IC50,"protein: human glutaminase, PDB entry 3vp1",3300 nM (active)
COc1cc(-c2ccc(NNc3ccc4c(S(O)(O)O)cc(S(O)(O)O)c(N)c4c3O)c(OC)c2)ccc1N=Nc1ccc2c(S(O)(O)O)cc(S(O)(O)O)c(N)c2c1O,IC50,"protein: Macrophage migration inhibitory factor, PDB entry 3u18",810 nM (active)
O=c1cc([C@H]2CCN[C@@H](Cc3ccccc3)C2)o[nH]1,IC50,"protein: plasminogen kringle 1, PDB entry 4cik",370 nM (active)
C[C@@]1(c2cc(NC(=O)c3ccc(Cl)cn3)ccc2F)C[C@@H]2C[C@@H]2C(N)N1 (stereo not given in full),IC50,"protein: BETA-SECRETASE 1, PDB entry 4bfd",96 nM (active)
CN(C)c1ccc2c(c1)CCN(c1cccc(-c3cc(Nc4ccc(C(=O)N5CCOCC5)cn4)c(=O)n(C)c3)c1CO)C2=O,IC50,"protein: Tyrosine-protein kinase BTK, PDB entry 4rfy",100 nM (active)
C[C@@H](O[P+](O)(O)O)[C@H](NC(=O)[C@H](CO)NC(=O)[C@H](Cc1cncn1CCCCCCCCc1ccccc1)NC(=O)CCNC(=O)c1ccc(CO)cc1)C(N)=O,IC50,"protein: Serine/threonine-protein kinase PLK1, PDB entry 4whh",40 nM (active)
C[C@H](O[P+](O)(O)O)[C@H](NC(=O)[C@H](CO)NC(=O)[C@H](Cc1cncn1CCCCCCCCc1ccccc1)NC(=O)CCCNC(=O)c1ccccc1)C(N)=O,IC50,"protein: Serine/threonine-protein kinase PLK1, PDB entry 4whl",400 nM (active)
CC(=O)N[C@@H](Cc1cncn1CCCCCCCCc1ccccc1)C(=O)N[C@@H](CO)C(=O)N[C@H](C(N)=O)[C@@H](C)O[P+](O)(O)O,IC50,"protein: Serine/threonine-protein kinase PLK1, PDB entry 4rcp",4420 nM (active)
O=C(C/C=C1\C=C(C(=O)c2ccc(F)cc2)C=N1)C[C@@H](O)C(=O)O,IC50,"protein: DNA nucleotidylexotransferase, Tdt core, PDB entry 4iqu",580 nM (active)
O=C(NO)c1coc(-c2ccccc2C(F)(F)F)n1,IC50,"protein: METHIONINE AMINOPEPTIDASE, PDB entry 4a6v",1900 nM (active)
CN1CCN(c2ccc(N=C3CC(=O)N(c4ccc(Cl)cc4)N=C3c3ncn[nH]3)cc2)CC1,IC50,"protein: MEMBRANE PRIMARY AMINE OXIDASE, PDB entry 4bty",20 nM (active)
COC1=CC2=C(C(=O)C1)C(=O)O[C@H](C)CCCC(=O)[C@@H](O)[C@@H](O)C/C=C/2,IC50,"protein: Mitogen-activated protein kinase 1, PDB entry 2E14",80 nM (active)
COC1=CC2=C(C(=O)C1)C(=O)O[C@@H](C)CCCC(=O)[C@@H](O)[C@@H](O)C/C=C/2,IC50,"protein: Mitogen-activated protein kinase 1, PDB entry 3w55",80 nM (active)
NC(=O)c1cccc(N)c1,IC50,"protein: Tankyrase-2 TNKS2, PDB entry 4pml",30000 nM (active)
CCOc1ccc2cc(-c3nn(C(C)(C)C)c(N)c3C(N)=O)cnc2c1,IC50,"protein: Calmodulin-domain protein kinase 1 CDPK1, PDB entry 4ona",7 nM (active)
O=C(Nc1ccccc1)Nc1ccc(CCNc2ncnc3oc(-c4ccc(OCCN5CCC(O)CC5)cc4)cc23)cc1,IC50,"protein: Aurora kinase A (T288D mutation), PDB entry 4jbp",41 nM (active)
CN(C)CCOc1ccc(-c2cc3c(NCCc4ccc(NC(=O)Nc5ccccc5)cc4)ncnc3o2)cc1,IC50,"protein: Aurora kinase A (T288D mutation), PDB entry 4jbo",24 nM (active)
CC(C)(O/N=C(\C(=O)N[C@H](C=O)[C@@H](CNC(=O)NCc1cc(=O)c(O)cn1O)NS(O)(O)O)c1csc(N)n1)C(=O)O,IC50,"protein: Penicillin-binding protein 3, PDB entry 4l0l",54 nM (active)
CN1CCN(c2nc(O)c(Cc3ccc(Cl)c(Cl)c3)s2)CC1,IC50,"protein: Ectonucleotide pyrophosphatase/phosphodiesterase family member 2, PDB entry 3wav",180 nM (active)
CCN1CCN(c2nc(O)c(Cc3ccc(Cl)c(Cl)c3)s2)CC1,IC50,"protein: Ectonucleotide pyrophosphatase/phosphodiesterase family member 2, PDB entry 3waw",580 nM (active)
